# In PubChem BioAssay (NCATS):
# Records with an inconclusive call do not appear. Calls of active or inactive are those of the source. The call rests on the fitted dose curve; in most records, active means well fitted curve in the direction sought with a large enough effect; inconclusive means small, poorly fitted or top-dose-only effect, or another doubt; inactive means no such curve, though single readings can be large; an effect the other way counts as inactive or inconclusive.
# What was measured:
# [1] = qHTS of pediatric cancer cell lines to identify multiple opportunities for drug repurposing: Primary screen for DAOY cells (AID 1347090); further: series mostly up to about 46 µM; nearly all actives have a fitted effect of over 55% in size
# How it was run: (§1)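 Cell viability, CellTiter-Glo luminescence; 500-1,000 cells/well, 8- or 11-point titration, 48 h compound exposure at 37 degrees C, 5% CO2. Controls: DMSO neutral, bortezomib 2.3 µM final as positive.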
# [2] = qHTS of pediatric cancer cell lines to identify multiple opportunities for drug repurposing: Primary screen for SK-N-MC cells (AID 1347093); further: potency means the concentration at half of the fitted maximal effect
# How it was run: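 Metabolically active cells were quantified by ATP-dependent luminescence (CellTiter-Glo, 15 min at room temperature) following 48 h treatment. Cells had been plated at 500-1,000 per well and settled for 5 h beforehand.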
# [3] = qHTS of pediatric cancer cell lines to identify multiple opportunities for drug repurposing: Primary screen for BT-37 cells (AID 1347094); further: potency means the concentration at half of the fitted maximal effect
# How it was run: (§2)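 Plated cells (500-1,000 per well, growth media) were allowed to settle for 5 hours, treated with compound dilutions for 48 hours, then lysed with CellTiter-Glo for 15 min at room temperature before luminescence reading.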
# [4] = qHTS of pediatric cancer cell lines to identify multiple opportunities for drug repurposing: Primary screen for U-2 OS cells (AID 1347096); further: nearly all actives have a fitted effect of over 50% in size
# How it was run: (§3)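 Cells (500-1,000/well) rested 5 h, then received compounds for 48 h; metabolically active cells were measured by CellTiter-Glo luminescence. Final concentrations spanned up to 46 µM (MIPE, 11-point) or 0.59 nM-46 µM (NPC, 8-point) in primary screens, 11-point in follow-ups.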
# [5] = qHTS of pediatric cancer cell lines to identify multiple opportunities for drug repurposing: Primary screen for Saos-2 cells (AID 1347097); further: nearly all actives have a fitted effect of over 40% in size; further: potency means the concentration at half of the fitted maximal effect
# How it was run: as §2
# [6] = qHTS of pediatric cancer cell lines to identify multiple opportunities for drug repurposing: Primary screen for SK-N-SH cells (AID 1347098); further: nearly all actives have a fitted effect of over 65% in size; further: potency means the concentration at half of the fitted maximal effect
# How it was run: as §3
# [7] = qHTS of pediatric cancer cell lines to identify multiple opportunities for drug repurposing: Primary screen for SJ-GBM2 cells (AID 1347091); further: potency means the concentration at half of the fitted maximal effect
# How it was run: as §1
# [8] = qHTS of pediatric cancer cell lines to identify multiple opportunities for drug repurposing: Primary screen for A673 cells (AID 1347092); further: nearly all actives have a fitted effect of over 45% in size; further: potency means the concentration at half of the fitted maximal effect
# How it was run: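 A673 cells (500-1,000 cells/well) were treated 48 hours at 37 degrees C with compounds at 11-point (0.78 nM to 46 µM) or 8-point (0.59 nM to 46 µM) dilutions. Viability read by CellTiter-Glo luminescence; concentration-response curves fitted.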
# [9] = qHTS of pediatric cancer cell lines to identify multiple opportunities for drug repurposing: Primary screen for NB-EBc1 cells (AID 1347095); further: potency means the concentration at half of the fitted maximal effect
# How it was run: as §2
# [10] = qHTS of pediatric cancer cell lines to identify multiple opportunities for drug repurposing: Primary screen for NB1643 cells (AID 1347099); further: nearly all actives have a fitted effect of over 50% in size; further: potency means the concentration at half of the fitted maximal effect
# How it was run: as §2
Structure (SMILES),Potency [1],Potency [2],Potency [3],Potency [4],Potency [5],Potency [6],Potency [7],Potency [8],Potency [9],Potency [10]
COc1ccc(C2CC(c3ccccc3)=NN2c2ccc(S(N)(=O)=O)cc2)cc1 (stereo unspecified),inactive,18.7 µM (active),12.2 µM (active),inactive,16.6 µM (active),inactive,,,,
Cc1ccc(C(C)(O)c2nc3ccccc3s2)c(C)c1 (stereo unspecified),,1.87 µM (active),3.85 µM (active),inactive,,,3.32 µM (active),2.96 µM (active),1.32 µM (active),
Clc1cc(Cl)cc(CNc2ncncc2-c2ccc3c(c2)OCO3)c1,,13.2 µM (active),,inactive,16.6 µM (active),,18.7 µM (active),14.8 µM (active),11.8 µM (active),
COc1cc(N2CCC(N3CCN(C)CC3)CC2)ccc1Nc1ncc(Cl)c(Nc2ccccc2S(=O)(=O)C(C)C)n1,inactive,0.001 µM (active),inactive,,,4.82 µM (active),,,,
NC(=O)c1cnc(-c2ccc(C3(N)CCC3)cc2)c(-c2ccccc2)c1,inactive,1.48 µM (active),inactive,inactive,,,,,inactive,
CC[C@@H]1C=C(C)C[C@H](C)C[C@H](OC)[C@H]2O[C@@](O)(C(=O)C(=O)N3CCCC[C@@H]3C(=O)O[C@H](C(C)=C[C@@H]3CC[C@H](Cl)[C@H](OC)C3)[C@H](C)[C@@H](O)CC1=O)[C@H](C)C[C@H]2OC,inactive,11.8 µM (active),,inactive,9.35 µM (active),inactive,,,,
CO[C@H]1C[C@@H]2CC[C@@H](C)[C@@](O)(O2)C(=O)C(=O)N2CCCC[C@@H]2C(=O)O[C@H]([C@H](C)C[C@@H]2CC[C@H](OP(C)(C)=O)[C@H](OC)C2)CC(=O)[C@H](C)C=C(C)[C@@H](O)[C@@H](OC)C(=O)[C@H](C)C[C@H](C)C=CC=CC=C1C,inactive,,,inactive,,inactive,,inactive,,inactive
Cc1ccc([C@@H]2O[C@H](CO)[C@@H](O)[C@H](O)[C@@H]2O)cc1Cc1ccc(-c2ccc(F)cc2)s1,inactive,,,,14.8 µM (active),,,,inactive,
COCCCCC(=NOCCN)c1ccc(C(F)(F)F)cc1,,10.5 µM (active),inactive,inactive,,24.1 µM (active),inactive,23.5 µM (active),inactive,inactive
COc1cc(Nc2ncc(F)c(Nc3ccc4c(n3)NC(=O)C(C)(C)O4)n2)cc(OC)c1OC,,0.418 µM (active),inactive,,0.935 µM (active),inactive,3.72 µM (active),14.8 µM (active),4.18 µM (active),
CO[C@H]1C[C@@H]2CC[C@@H](C)[C@@](O)(O2)C(=O)C(=O)N2CCCC[C@@H]2C(=O)O[C@H]([C@H](C)C[C@@H]2CC[C@H](OCCO)[C@H](OC)C2)CC(=O)[C@H](C)C=C(C)[C@@H](O)[C@@H](OC)C(=O)[C@H](C)C[C@H](C)C=CC=CC=C1C,inactive,,10.9 µM (active),,3.32 µM (active),,,11.8 µM (active),,inactive
CCOC1OC(=O)C[C@H]1NC(=O)[C@@H]1CCCN1C(=O)[C@@H](NC(=O)c1ccc(N)c(Cl)c1)C(C)(C)C (stereo partly specified),,14.8 µM (active),,inactive,1.18 µM (active),,1.87 µM (active),0.118 µM (active),8.33 µM (active),
Cc1ccc(/C=N/NC(=O)c2ccccc2Oc2ccccc2)o1,,16.6 µM (active),,inactive,,,20.9 µM (active),,23.5 µM (active),18.7 µM (active)
COc1ccc(-c2oc3c(CC=C(C)C)c(OC4O[C@H](CO)[C@@H](O)[C@H](O)[C@@H]4O)cc(O)c3c(=O)c2OC2O[C@@H](C)[C@H](O)[C@@H](O)[C@@H]2O)cc1 (stereo partly specified),,10.5 µM (active),,,26.4 µM (active),,18.7 µM (active),,23.5 µM (active),20.9 µM (active)
CC(C)OC(=O)CCCC=CC[C@@H]1[C@H](C=C[C@@H](O)COc2cccc(C(F)(F)F)c2)[C@H](O)C[C@@H]1O,,,,inactive,14.8 µM (active),,23.5 µM (active),inactive,23.5 µM (active),23.5 µM (active)
Nc1ncnc2c1ncn2[C@@H]1O[C@H](CO)C[C@@H]1O,,,inactive,inactive,inactive,,inactive,,,
O=C(NCc1ccncc1)C12C[C@H]3C[C@@H](C1)CC(c1ccc(Cl)cc1)(C3)C2,,0.526 µM (active),,,,,20.9 µM (active),,18.7 µM (active),
CC(C)C(=O)Nc1ncc(-c2cc(C(F)F)nn2-c2c(Cl)cccc2Cl)s1,,,,,18.7 µM (active),24.1 µM (active),20.9 µM (active),,16.6 µM (active),
O=c1cc(CN2CCOCC2)occ1OCCCCCSc1ccnc2cc(C(F)(F)F)ccc12,,1.32 µM (active),,,,,1.32 µM (active),,,inactive
OC[C@H]1O[C@@H](Oc2cc(O)cc(C=Cc3ccc(O)cc3)c2)[C@H](O)[C@@H](O)[C@H]1O,,,,inactive,inactive,,inactive,,inactive,inactive
